The values below come from PubChem BioAssay (NCATS).

A short description of assay [1]: qHTS to identify inhibitors of the type 1 interferon - major histocompatibility complex class I in skeletal muscle: primary screen against the NCATS Mechanism Interrogation Plate v5.0 (MIPE) Libary (AID 1347411). Further: nearly all actives have a fitted effect of over 65% in size. Further: potency means the concentration at half of the fitted maximal effect.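 On activity change, negative = inhibition: plate controls were vehicle for no effect and reference inhibitor for full effect.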 The procedure, abridged: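 Immortalized human C25cl48 myoblasts with HiBit knocked into endogenous HLA-B*08:01 were stimulated with 4.0 ng/ml IFN-beta and exposed to compounds (11-point 1:3 titration, top 46 uM final) for 24 hrs at 37 C; HiBiT lytic luminescence measured.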

Assay [2] is described as follows: Primary qHTS for inhibitors of nuclear receptor binding SET domain protein 2 (NSD2) in an isogenic RCH-ACV NSD2 p.E1099K mutant (9B) (AID 1645876). Further: nearly all actives have a fitted effect of over 70% in size. Further: potency means the concentration at half of the fitted maximal effect. A general note: Quantitative high-throughput screening tests each substance at several concentrations.
The nature of assay [3]: Primary qHTS for inhibitors of nuclear receptor binding SET domain protein 2 (NSD2) in an RCH-ACV wild type WT cells (2C) (AID 1645877). Further: nearly all actives have a fitted effect of over 70% in size. Further: potency means the concentration at half of the fitted maximal effect.
Assay [4] concerns the target Glutathione peroxidase 1 (Homo sapiens) (UniProt P07203). The assay can be described thus: Primary qHTS Assay for Inhibitors of Recombinant Selenoprotein Glutathione Peroxidase 1 (GPX1) (AID 1845191). Further: nearly all actives have a fitted effect of over 65% in size. Summed up: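 GR-coupled assay: compounds preincubated 30 min at room temperature with GPX1, then reaction started with CHP; final 10 nM GPX1, 1 mM GSH, 0.5 mM CHP, 0.5 mM NADPH, 100 nM GR, 0.01% BSA, pH 7.5 Tris buffer. NADPH fluorescence (340/450 nm) read at 0 and 15 min.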

The target in assay [5] is Phospholipid hydroperoxide glutathione peroxidase GPX4 (Homo sapiens) (UniProt P36969). The assay can be described thus: Primary qHTS Assay for Inhibitors of Recombinant Selenoprotein Glutathione Peroxidase 4 (GPX4) (AID 1845192). Further: nearly all actives have a fitted effect of over 65% in size. Further: potency means the concentration at half of the fitted maximal effect. On activity change, negative = inhibition: series mostly up to about 50 µM; on the % scale 0 is the no-effect control and ±100 the full control effect. The following applies: outcome: dose series up to 50 µM unless noted. Summed up: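 GR-coupled assay: recombinant GPX4 preincubated 30 min with compound at room temperature; final 200 nM GPX4, 1 mM GSH, 0.5 mM cumene hydroperoxide, 0.5 mM NADPH, 100 nM GR, 0.01% BSA, pH 7.5 Tris. NADPH fluorescence (340/450 nm) read at 0 and 15 min.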

Assay [6] in a line: qHTS drug screen for cell cycle checkpoint inhibitors in PARPi-resistant BRCA-mutant ovarian cancer cell lines. (AID 1963452; calls by dose curve; further: potency means the concentration at half of the fitted maximal effect). The settings on record: PEO1/OlaR viability, CellTiter-Glo luminescence, 96 h; for Z-AUC: stronger effect = lower value. Summed up:
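PEO1, PEO4 and PEO1/OlaR ovarian cancer cells, 600 per well, exposed 96 h at 37C to a dilution series. Viability read by CellTiter-Glo luminescence, normalized to DMSO and empty wells; activity summarized as Z-AUC.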

The mark [7] stands for this setting: measured here: PEO1 parental Z-AUC.

Inconclusive results are not listed. Activity calls are given as the source filed them. Unless noted, the call rests on the fitted dose curve; in most records, active means well fitted curve in the direction sought with a large enough effect; inconclusive means small, poorly fitted or top-dose-only effect, or another doubt; inactive means no such curve, though single readings can be large; an effect the other way counts as inactive or inconclusive. Where a SMILES comes first, the peptide text is derived from it. [ ]: non-standard residue; d: D form. The star is where a group is joined. Benzoyl(4-tBu) = CC(C)(C)c1ccc(C(=O)*)cc1; Lys(Et2) = CCN(CC)CCCC[C@H](N)C(=O)O

Chain of Glutathione peroxidase 1 (Homo sapiens) (P07203 whole entry, looked up): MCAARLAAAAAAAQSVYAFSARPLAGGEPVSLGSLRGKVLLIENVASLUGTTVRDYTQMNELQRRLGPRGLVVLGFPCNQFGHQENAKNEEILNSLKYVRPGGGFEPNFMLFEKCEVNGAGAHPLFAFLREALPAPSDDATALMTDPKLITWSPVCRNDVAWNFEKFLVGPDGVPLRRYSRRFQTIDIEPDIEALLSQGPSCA
Chain of Phospholipid hydroperoxide glutathione peroxidase GPX4 (Homo sapiens) (P36969 whole entry, looked up): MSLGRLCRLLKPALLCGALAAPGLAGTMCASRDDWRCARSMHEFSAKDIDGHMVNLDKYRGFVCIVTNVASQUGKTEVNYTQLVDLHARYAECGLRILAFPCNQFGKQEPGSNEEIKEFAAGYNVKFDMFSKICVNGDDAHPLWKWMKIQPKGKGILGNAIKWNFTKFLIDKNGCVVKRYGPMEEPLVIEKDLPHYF

Take `Cc1cnc(NC(=O)c2cc(Oc3cnc(C(=O)N(C)C)nc3)c3cc(C)oc3c2)cn1`: the Potency result in assay [1], in assay [2], in assay [3], in assay [4] and in assay [5] was “inactive” in each case. The Z-AUC is -1.14 (inactive) in assay [6], -0.452 in assay [6] (setting [7]) and 0.0814 in assay [6] (measured here: PEO4 Z-AUC).
Take `CN1CCCN(C(=O)c2cccc(-c3ccc(/C=C4/C(=O)Nc5ccc(Cl)cc54)o3)c2)CC1`: the Potency in assay [1] was 8290 nM (active); in assay [2] it was 186 nM (active); in assay [3], 166 nM (active). Also, the Potency entry in assay [4] and in assay [5] was “inactive” each time. Moreover, the values for the Z-AUC in assay [6], in assay [6] (setting [7]) and in assay [6] (measured here: PEO4 Z-AUC) were 0.657 (inactive), -0.436 and -0.635, respectively.
For the molecule `C[C@]12CC[C@H](O)CC1=CC[C@@H]1[C@@H]2CC[C@]2(C)C(c3cccnc3)=CC[C@@H]12`, the Potency result in assay [1], in assay [2], in assay [3], in assay [4] and in assay [5] was “inactive” each time. The Z-AUC is 0.978 (inactive) in assay [6], 0.324 in assay [6] (setting [7]) and 0.672 in assay [6] (measured here: PEO4 Z-AUC).
Turning to `Cc1ccc(NS(=O)(=O)c2ccc3c(c2)C2C=CCC2C(c2ccc(C(=O)O)cc2)N3)cc1C` (stereo unspecified), the Potency entry in assay [1], in assay [2], in assay [3] and in assay [4] was “inactive” in each case. In addition, the Potency in assay [5] is 22700 nM (active). Further, the Z-AUC in assay [6] is -0.665 (inactive); in assay [6] (setting [7]) it was -0.264; in assay [6] (measured here: PEO4 Z-AUC) it was -0.866.
Take `CNCCCOc1cc(F)c(-c2c(Cl)nc3ncnn3c2N[C@@H](C)C(F)(F)F)c(F)c1`: the Potency result in assay [1], in assay [4] and in assay [5] was “inactive” in each case. Besides, the Potency in assay [2] is 66.1 nM (active); in assay [3], 46.8 nM (active); in assay [6], 155 nM (active). Moreover, the Z-AUC was -1.35 in assay [6] (setting [7]) and -1.7 in assay [6] (measured here: PEO4 Z-AUC).
For the molecule `Cc1cc(-c2cnn3c(NCC4CC(C)(O)C4)cc(Oc4cccnc4)nc23)ccc1C(=O)NC1CC1` (stereo unspecified), the activity change, negative = inhibition is -24.9% [at 5.1 µM] (inactive) in assay [1] and -10.8% [at 4.52 µM] (inactive) in assay [5]. The Potency in assay [2] was 148 nM (active); in assay [3] it was 132 nM (active). In assay [4], the outcome is “inactive [at 4.49 µM]”. In addition, the Z-AUC was -0.227 (inactive) in assay [6], 0.402 in assay [6] (setting [7]) and -0.202 in assay [6] (measured here: PEO4 Z-AUC).
Turning to `COc1cc(OCc2cccc(-c3ccccc3)c2C)cc(OC)c1CN1CCCC[C@H]1C(=O)O`, the Potency result in assay [1], in assay [2], in assay [3], in assay [4] and in assay [5] was “inactive” in each case. Also, the figures for the Z-AUC in assay [6], in assay [6] (setting [7]) and in assay [6] (measured here: PEO4 Z-AUC) were -0.024 (inactive), -0.135 and -0.37, respectively.
`CCN(CC)CCCC[C@H](NC(=O)[C@H](CC(C)C)NC(=O)[C@H](C)NC(=O)[C@H](Cc1ccccc1)NC(=O)c1ccc(C(C)(C)C)cc1)C(=O)N[C@@H](CO)C(=O)OC` ({Benzoyl(4-tBu)}-FAL[Lys(Et2)]S-OMe): the Potency entry in assay [1], in assay [2], in assay [3], in assay [4] and in assay [5] was “inactive” each time. The Z-AUC in assay [6] was -0.334 (inactive); in assay [6] (setting [7]), 0.227; in assay [6] (measured here: PEO4 Z-AUC), -0.0734.
Turning to `COc1ccc(CNC(=O)c2cc(-c3cncc(Cl)c3)cnc2-c2ccccn2)nc1OC`, the Potency result in assay [1], in assay [2], in assay [3], in assay [4] and in assay [5] was “inactive” in each case. Further, the Z-AUC in assay [6] was 0.765 (inactive); in assay [6] (setting [7]), 0.872; in assay [6] (measured here: PEO4 Z-AUC), 1.32.
`Nc1nc(OC(c2ccc(-c3cccc(F)c3)cc2)C(F)(F)F)cc(-c2ccc(C[C@@H](N)C(=O)O)cc2)n1` (stereo partly specified): the Potency result in assay [1], in assay [4] and in assay [5] was “inactive” in each case. Further, the Potency in assay [2] is 18600 nM (active); in assay [3], 20900 nM (active). Besides, the Z-AUC in assay [6] was 1.03 (inactive); in assay [6] (setting [7]), 1.4; in assay [6] (measured here: PEO4 Z-AUC) it was 1.67.
Consider `CCS(=O)(=O)c1ccc2oc(-c3ccc4ccccc4c3)nc2c1`, for which the Potency result in assay [1], in assay [2], in assay [3], in assay [4] and in assay [5] was “inactive” in each case. In addition, the Z-AUC in assay [6] is -0.19 (inactive); in assay [6] (setting [7]), -0.286; in assay [6] (measured here: PEO4 Z-AUC), 0.217.
Regarding `CN(C)C/C=C/C(=O)Nc1cc2c(Nc3ccc(F)c(Cl)c3)ncnc2cc1O[C@H]1CCOC1`, the Potency in assay [1] was 16500 nM (active); in assay [2], 2350 nM (active); in assay [3], 1860 nM (active). Also, the Potency result in assay [4] and in assay [5] was “inactive” each time. Further, the figures for the Z-AUC in assay [6], in assay [6] (setting [7]) and in assay [6] (measured here: PEO4 Z-AUC) were -1.12 (inactive), -0.735 and -1.62, respectively.
Consider `O=C(CCNC(=O)c1ccc(OC(F)(F)F)cc1)N[C@@H]1CCCc2ccccc21`, for which the Potency result in assay [1], in assay [2], in assay [3], in assay [4] and in assay [5] was “inactive” throughout. For the same molecule, the Z-AUC in assay [6] was 1.15 (inactive); in assay [6] (setting [7]), 0.0965; in assay [6] (measured here: PEO4 Z-AUC) it was 0.626.
Take `Cc1c(F)cccc1NC(=O)Nc1ccc(Cl)c(S(=O)(=O)[C@H]2CCCNC2)c1O`: the Potency result in assay [1], in assay [2], in assay [3], in assay [4] and in assay [5] was “inactive” in each case. In addition, the Z-AUC in assay [6] was 1.68 (inactive); in assay [6] (setting [7]), 1.25; in assay [6] (measured here: PEO4 Z-AUC) it was 1.41.
For the molecule `C[C@H](NC(=O)CCC(F)(F)F)C(=O)N[C@@H]1C(=O)N(CCO)c2ncccc2-c2ccccc21`, the Potency entry in assay [1], in assay [2], in assay [3], in assay [4] and in assay [5] was “inactive” throughout. The Z-AUC is -0.268 (inactive) in assay [6], 0.166 in assay [6] (setting [7]) and -0.664 in assay [6] (measured here: PEO4 Z-AUC).
For `CCC1CCCCN1C(=O)n1ncc(C(O)(c2ccccc2)c2ccccc2)n1` (stereo unspecified), the Potency result in assay [1], in assay [4] and in assay [5] was “inactive” each time. For the same molecule, the results for the Potency in assay [2] and in assay [3] were 10500 nM (active) and 14800 nM (active), respectively. Besides, the values for the Z-AUC in assay [6], in assay [6] (setting [7]) and in assay [6] (measured here: PEO4 Z-AUC) were 0.1 (inactive), 0.47 and 0.409, respectively.
`C=CCNc1c(O)cc2c(O)c1C[C@@H](C)C[C@H](OC)[C@H](O)[C@@H](C)/C=C(/C)[C@H](OC(N)=O)[C@@H](OC)/C=C\C=C(\C)C(=O)N2`: the Potency in assay [1] is 52.3 nM (active); in assay [2], 1660 nM (active); in assay [3] it was 1050 nM (active). In addition, the Potency result in assay [4] and in assay [5] was “inactive” each time. Moreover, the Z-AUC in assay [6] was 0.465 (inactive); in assay [6] (setting [7]) it was 0.348; in assay [6] (measured here: PEO4 Z-AUC), 0.268.
